Measured values reported in the supplement of paper PMC13380429.

System: Vero E6 infected with SARS-CoV-2
Assay: inhibition of SARS-CoV-2 cytopathic effect; higher = more antiviral protection, active = above 15
Settings: 48 h

Measured: inhibition of SARS-CoV-2 cytopathic effect

Cc1nc(NC(=O)N2CCC[C@H]2C(N)=O)sc1-c1ccnc(C(C)(C)C(F)(F)F)c1 [alpelisib]
inactive: 1 nM 2.4% | 8.33 nM 0.48% | 100 nM 0.01% | 833.33 nM -1.87% | 10000 nM 0.02%

CNCC(O)c1ccc(O)c(O)c1 (racemic) [DL-Adrenaline]
inactive: 1 nM 1.39% | 8.33 nM -1.53% | 100 nM 1.56% | 833.33 nM -2.05% | 10000 nM -1.47%

C/C(O)=C(\C#N)C(=O)Nc1ccc(C(F)(F)F)cc1 [teriflunomide]
inactive: 1 nM 3.27% | 8.33 nM 1.99% | 100 nM 1.22% | 833.33 nM -3.04% | 10000 nM 1.1%

Nc1ccc(S(=O)(=O)Nc2nccs2)cc1 [sulfathiazole]
inactive: 1 nM 1.78% | 8.33 nM 2.25% | 100 nM 0.28% | 833.33 nM 1.1% | 10000 nM -0.08%

CC(=O)OCC(=O)[C@@]1(O)CC[C@H]2[C@@H]3CCC4=CC(=O)C=C[C@]4(C)[C@@]3(Cl)[C@@H](Cl)C[C@@]21C [dichlorisone-acetate]
inactive: 1 nM -1.93% | 8.33 nM -2.25% | 100 nM -3.39% | 833.33 nM -2.97% | 10000 nM -2.91%

O=c1[nH]c([C@@H]2CCCN2)nc2c1oc1ccc(Cl)cc12
inactive: 1 nM -0.27% | 8.33 nM 0.12% | 100 nM 1.61% | 833.33 nM -0.54% | 10000 nM -2.54%

O=c1cc[nH]c(=S)[nH]1 [2-thiouracil]
inactive: 1 nM 3.22% | 8.33 nM 2.55% | 100 nM 2.51% | 833.33 nM 0.11% | 10000 nM -0.68%

CCCCCCCCNC(=O)/C(C#N)=C/c1cn(CCCN(C)C)c2ccccc12 [dynole-34-2]
inactive: 1 nM 5.01% | 8.33 nM 2.28% | 100 nM 2.72% | 833.33 nM 0.28% | 10000 nM 12.6%

CN1CCC(=C2c3ccccc3Sc3ccccc32)CC1 [pimethixene]
inactive: 1 nM 1.38% | 8.33 nM 0.84% | 100 nM -0.63% | 833.33 nM -0.47% | 10000 nM -3.2%

Cc1[nH]c(/C=C2\C(=O)Nc3ccccc32)c(C)c1CCC(=O)O [orantinib]
inactive: 1 nM -0.96% | 8.33 nM 2.48% | 100 nM 1.61% | 833.33 nM -0.48% | 10000 nM -0.87%

N[C@H](CO)C(=O)O [D-serine]
inactive: 1 nM -1.38% | 8.33 nM 1.46% | 100 nM -1.84% | 833.33 nM -1.45% | 10000 nM 1.69%

Cc1nn(C)c2c1C(c1cccc(Cl)c1)=NCCN2 [zometapine]
inactive: 1 nM -1.8% | 8.33 nM -1.16% | 100 nM 1.14% | 833.33 nM -0.92% | 10000 nM -4.7%

CS(=O)(=O)c1ccc([C@@H](CC2CCCC2)C(=O)Nc2nccs2)cc1
inactive: 1 nM -0.6% | 8.33 nM -1.12% | 100 nM 1.31% | 833.33 nM 1.71% | 10000 nM 1.96%

Cc1c(N(C)C)c(=O)n(-c2ccccc2)n1C [amidopyrine]
inactive: 1 nM -14.8% | 8.33 nM -9.18% | 100 nM -12% | 833.33 nM -13.2% | 10000 nM -11.7%

COc1cccc(-n2nc(C(=O)O)cc2-c2ccc(C3CCCCC3)c(Cl)c2)c1
inactive: 1 nM 0.77% | 8.33 nM 1.66% | 100 nM 2.64% | 833.33 nM 1.95% | 10000 nM 6.19%

O=C(Nc1cccc(C(F)(F)F)c1)Nc1ccc(Br)cc1-c1nnn[nH]1
inactive: 1 nM 1.75% | 8.33 nM 3.12% | 100 nM 2.2% | 833.33 nM 3.69% | 10000 nM 4.81%

Nc1nc(=O)c(Br)c(-c2ccccc2)[nH]1 [bropirimine]
inactive: 1 nM -2.33% | 8.33 nM 1.04% | 100 nM 1.75% | 833.33 nM -0.1% | 10000 nM -0.45%

Cn1c(=O)c2c(ncn2CC(O)CO)n(C)c1=O (stereo not given) [dyphylline]
inactive: 1 nM 1.96% | 8.33 nM -3.64% | 100 nM 0.25% | 833.33 nM 1.93% | 10000 nM -0.77%

c1ccc(CCCN2CCN(CCOC(c3ccccc3)c3ccccc3)CC2)cc1
inactive: 1 nM 0.71% | 8.33 nM 0.97% | 100 nM -0.18% | 833.33 nM 0.61% | 10000 nM -1.85%

CC(C)N1Cc2cc(S(C)(=O)=O)ccc2N(CCN2CC=C(c3c[nH]c4cc(F)ccc34)CC2)S1(=O)=O
inactive: 1 nM -0.02% | 8.33 nM 5.05% | 100 nM 2.58% | 833.33 nM 1.15% | 10000 nM 4%

CN(C)/N=N/c1[nH]cnc1C(N)=O [dacarbazine]
inactive: 1 nM 2.03% | 8.33 nM 1.02% | 100 nM 2.4% | 833.33 nM 2.07% | 10000 nM -3.02%

C=C[C@@]1(C)CC(=O)[C@]2(O)[C@@]3(C)[C@@H](O)CCC(C)(C)[C@@H]3[C@H](OC(=O)CCN(C)C)[C@H](OC(C)=O)[C@@]2(C)O1 [colforsin-daproate]
inactive: 1 nM 0.4% | 8.33 nM -2.13% | 100 nM -3.35% | 833.33 nM 3.07%
active: 10000 nM 29.6%

CCCN1CCCC(c2cccc(O)c2)C1 (stereo in doubt) [preclamol]
inactive: 1 nM -0.2% | 8.33 nM -0.3% | 100 nM 0.42% | 833.33 nM 1.02% | 10000 nM -1.58%

CCOc1ccc(-c2ccc(Cn3c(CC(C)(C)C(=O)O)c(SC(C)(C)C)c4cc(OCc5ccc(C)cn5)ccc43)cc2)cn1
inactive: 1 nM 1.07% | 8.33 nM 0.1% | 100 nM -0.84% | 833.33 nM -0.16% | 10000 nM -0.78%

CCCCCCCCCCCCCCCCO [1-hexadecanol]
inactive: 1 nM -1.82% | 8.33 nM 0.36% | 100 nM -0.66% | 833.33 nM -0.99% | 10000 nM -4.02%

NC(=O)c1ccc(-c2nc(-c3ccccn3)c(-c3ccc4c(c3)OCO4)[nH]2)cc1
inactive: 1 nM -0.24% | 8.33 nM 0.7% | 100 nM 0.26% | 833.33 nM -3.74% | 10000 nM -3.14%

CC(=O)Nc1ncc([N+](=O)[O-])s1 [nithiamide]
inactive: 1 nM -2.44% | 8.33 nM -2.01% | 100 nM -13.5% | 833.33 nM -2.95% | 10000 nM -1.53%

CC(C)(C)NC[C@H](O)c1ccc(O)cc1Cl [meluadrine]
inactive: 1 nM -1.16% | 8.33 nM 1.91% | 100 nM 1.61% | 833.33 nM -2.53% | 10000 nM -3.94%

O=C1CC2(CCCC2)CC(=O)N1CCCCNC[C@H]1COc2ccccc2O1 (racemic)
inactive: 1 nM 2.83% | 8.33 nM -1.41% | 100 nM -1.75% | 833.33 nM -0.98% | 10000 nM -5.48%

NS(=O)(=O)NCc1csc2ccccc12
inactive: 1 nM 3.48% | 8.33 nM -0.74% | 100 nM -0.43% | 833.33 nM 3.95% | 10000 nM 2.4%

Cc1ncc(C[n+]2csc(CCOP(=O)(O)OP(=O)(O)O)c2C)c(N)n1 [thiamine-pyrophosphate]
inactive: 1 nM 2.5% | 8.33 nM 1.37% | 100 nM -0.57% | 833.33 nM 2.37% | 10000 nM 0.01%

CCCCC(=O)N(Cc1ccc(-c2ccccc2-c2nnn[nH]2)cc1)[C@H](C(=O)O)C(C)C [valsartan]
inactive: 1 nM 0.84% | 8.33 nM -1.89% | 100 nM 0.86% | 833.33 nM 0.99% | 10000 nM 0.91%

COc1ccc(S(=O)(=O)N2CCC[C@H]2C(=O)Nc2cc(C)cc(C)c2)cc1
inactive: 1 nM -4.61% | 8.33 nM -4.21% | 100 nM -5.02% | 833.33 nM -4.87% | 10000 nM 1.64%

c1ccc(C[C@H](c2ccccc2)N2CCCCC2)cc1 (racemic) [1-(1,2-diphenylethyl)piperidine-(+/-)]
inactive: 1 nM 0.78% | 8.33 nM 0.67% | 100 nM 0.96% | 833.33 nM 0.92% | 10000 nM 2.17%

O=C1COc2c(CCNCCN(C(=O)CCNCCc3ccc(Cl)c(Cl)c3)C3CCCCC3)ccc(O)c2N1
inactive: 1 nM -5.28% | 8.33 nM -4.67% | 100 nM -5.93% | 833.33 nM -1.32% | 10000 nM -3.71%

CC(=O)N(C)c1cc(-c2ccnc3c(C(=O)c4cccs4)cnn23)ccc1F [lorediplon]
inactive: 1 nM 0.42% | 8.33 nM -0.41% | 100 nM 1.97% | 833.33 nM 1.05% | 10000 nM 1.78%

Clc1ccc(C2(c3ccc(-c4cn[nH]c4)cc3)CCNCC2)cc1
inactive: 1 nM 1.57% | 8.33 nM -1.08% | 100 nM 1.96% | 833.33 nM -6.2% | 10000 nM -7.71%

O=P(O)(O)C(O)(Cc1cnc2ccccn12)P(=O)(O)O [minodronic-acid]
inactive: 1 nM -2.81% | 8.33 nM -1.07% | 100 nM -0.4% | 833.33 nM 2.46% | 10000 nM -1.52%

CNCCCOc1cc(F)c(-c2c(Cl)nc3ncnn3c2N[C@@H](C)C(F)(F)F)c(F)c1 [cevipabulin]
inactive: 1 nM 1.36% | 8.33 nM 1.13% | 100 nM 2.89% | 833.33 nM 6.1% | 10000 nM -0.76%

O=C1c2ccccc2C(=O)C1c1ccc(Cl)cc1 [chlorindione]
inactive: 1 nM -5.54% | 8.33 nM -6.24% | 100 nM -3.27% | 833.33 nM 0.64% | 10000 nM 0.34%

CC(C)N(CCCNC(=O)Nc1ccc(C(C)(C)C)cc1)C[C@H]1O[C@@H](n2cc(Br)c3c(N)ncnc32)[C@H](O)[C@@H]1O
inactive: 1 nM 0.32% | 8.33 nM 9.52% | 100 nM -1.5% | 833.33 nM -1.25% | 10000 nM 0.03%
